Bioassay records deposited in PubChem by National Center for Advancing Translational Sciences (NCATS).
POLH inh: blocks human DNA polymerase eta activity. Q9Y253. recombinant Pol eta, fluorescent DNA replication assay. Potency, µM (top dose mostly 114 µM), without a hit: top-dose activity change, negative = inhibition, usual class: inhibitors. 390,000 compounds, 1.2% hits; note: potency is the fitted concentration of half-maximal effect; % is set by controls: 0 for no effect and ±100 for the full control effect
Target sequence (Q9Y253 whole entry, looked up): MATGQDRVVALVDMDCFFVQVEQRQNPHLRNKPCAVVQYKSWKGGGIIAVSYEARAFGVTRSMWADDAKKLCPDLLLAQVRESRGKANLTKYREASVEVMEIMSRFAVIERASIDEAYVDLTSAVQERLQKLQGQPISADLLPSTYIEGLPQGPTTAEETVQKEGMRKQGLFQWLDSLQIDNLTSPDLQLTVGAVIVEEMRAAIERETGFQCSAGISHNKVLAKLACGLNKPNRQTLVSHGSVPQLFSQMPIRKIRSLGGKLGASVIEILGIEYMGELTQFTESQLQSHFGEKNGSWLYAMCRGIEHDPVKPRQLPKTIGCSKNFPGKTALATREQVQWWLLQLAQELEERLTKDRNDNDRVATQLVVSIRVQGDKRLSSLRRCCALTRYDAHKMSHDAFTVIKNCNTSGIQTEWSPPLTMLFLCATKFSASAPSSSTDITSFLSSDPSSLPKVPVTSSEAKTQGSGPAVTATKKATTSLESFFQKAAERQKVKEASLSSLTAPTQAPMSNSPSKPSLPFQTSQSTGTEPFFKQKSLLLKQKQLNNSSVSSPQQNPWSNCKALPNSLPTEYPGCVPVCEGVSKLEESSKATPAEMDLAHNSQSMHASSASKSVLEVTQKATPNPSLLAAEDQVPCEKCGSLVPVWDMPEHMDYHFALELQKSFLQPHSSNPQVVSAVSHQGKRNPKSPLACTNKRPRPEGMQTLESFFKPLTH
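Fluorescent replication assay: 50 nM final substrate added after a 15 min room-temperature compound preincubation with 10 nM enzyme. Signal taken at 0 min and again at 10 min.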
WRN helicase inh: WRN helicase (human) inhibition | Q14191 | WRN helicase unwinding, fluorescent forked duplex, kinetic | Potency, µM (titrated, usually from 114 µM), for inactives: at the top dose activity change, negative = inhibition, actives largely listed as inhibitors | 360,000 compounds, 0.46% hits | AID 651768; note: potency is the fitted concentration of half-maximal effect; % is set by controls: 0 for no effect and ±100 for the full control effect; nearly all actives have a fitted effect of over 55% in size
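Screening of the MLSMR collection measured strand separation of a quenched forked DNA duplex (100 nM) by 20 nM WRN with 2 mM ATP, all final. Compounds were preincubated with enzyme 15 min at room temperature.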
Pol beta inh: DNA polymerase beta (human) inhibition; Pol beta primer extension/strand displacement, fluorescence kinetic; Potency, µM (series often up to 114 µM), inactives show top-dose activity change, negative = inhibition, hits mostly inhibitors; 340,000 compounds, 1.3% hits; P06746; note: potency is the fitted concentration of half-maximal effect; % is set by controls: 0 for no effect and ±100 for the full control effect
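Enzyme-only controls used 10 nM Pol beta; buffer lacking enzyme served as negative control. Compound preincubated 15 min, then 50 nM substrate added; 0 and 10 min reads at room temperature.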
PI5P4K alpha inh: blocks human PI5P4K alpha kinase activity; P48426; PI5P4Kalpha enzyme, ADP-Glo luminescence, 60 min; stronger effect = lower value; max response, %; 330,000 compounds, 1.2% hits; active = max response of -50% or lower; inconclusive = between -30% and -50%; inactive = -30% or higher; note: value at the top dose of about 77 µM; % is set by controls: 0 for no effect and ±100 for the full control effect
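PI5P4Kalpha ADP-Glo assay; 5 microM ATP final; 60 min RT reaction; HEPES pH 7.4/EGTA/CHAPS, 5% DMSO; controls lacking substrate or enzyme; luminescent end-point.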
Pol iota inh: blocks human DNA polymerase iota activity. Potency, µM (highest dose often 115 µM), for the others: at the highest dose activity, negative = inhibition, actives largely listed as inhibitors. Q9UNA4. Pol iota fluorescent replication assay, 10 min. 390,000 compounds, 1% hits; note: potency is the fitted concentration of half-maximal effect
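Fluorescent replication assay read twice, at 0 min and 10 min after adding 50 nM (final) substrate. Enzyme (10 nM) and compounds were first incubated 15 min at room temperature; enzyme-free buffer wells were negative controls.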
Pol kappa inh: blocks human DNA polymerase kappa activity; purified Pol kappa, fluorescent DNA synthesis assay, 10 min; Potency, µM (titrated, usually from 107 µM), inactives show top-dose activity, negative = inhibition, hits mostly inhibitors; AID 588579; 400,000 compounds, 0.53% hits; note: potency is the fitted concentration of half-maximal effect; % is set by controls: 0 for no effect and ±100 for the full control effect
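Activity was followed as the change in fluorescence between reads at 0 and 10 min after starting the reaction with 50 nM substrate. Beforehand, 10 nM polymerase had been preincubated with compound for 15 min at room temperature.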
* hit, by the source's call; ? = inconclusive; . = no result given; [ ] = dose if it differs, or a comment. Most compounds without a hit are left out; they make up all but 2.8% or so of the library. Unless noted, calls come from the whole dose curve; as a rule, active = well fitted curve in the direction sought with a large enough effect; inconclusive = small, poorly fitted or top-dose-only effect, or another doubt; inactive = no such curve, though single readings can be large; an effect the other way counts as inactive or inconclusive.

SMILES | POLH inh | WRN helicase inh | Pol beta inh | PI5P4K alpha inh | Pol iota inh | Pol kappa inh
C#CCOCCOCCOCCNc1nc(N2CCN(C(=O)CCCCCCCCCCNC(=O)[C@H]([C@@H](C)CC)n3cc(CCCCN=C(N)N)nn3)CC2)nc(N2CCN(C(=O)CCCCCCCCCCNC(=O)[C@@H]([C@H](C)O)n3cc(C)nn3)CC2)n1 | ? | 56.2µM* | . | -84.0* | ? | ?
COc1cccc(NS(=O)(=O)c2ccc3[nH]cc(C(=O)NC4CC4)c(=O)c3c2)c1 | -1.8% | -47.2% | -19.5% | 0.6 | 8.3% | -9.6%
Cc1nc2cc(NC(=O)N3CCN(c4ccccn4)CC3)ccc2o1 | -2.7% | 1.9% | 17.2% | . | -14.7% | 7.6%
Cc1cc(C)cc(NC(=O)CSc2ccc(-c3ccco3)nn2)c1 | -8.8% | -15.7% | -15.4% | -22.5 | 42.6% | -6.5%
CC12CCC(C(=O)NCc3ccc4c(c3)OCO4)(OC1=O)C2(C)C (stereo unspecified) | -5.7% | -7.3% | 36.2% | 5.9 | 89.1µM* | -18.2%
O=C(Nc1ccc(S(=O)(=O)Nc2nccs2)cc1)c1cc(-c2ccccc2Cl)nc2ccccc12 | 28.2µM* | ? | ? | ? | ? | -13.4%
O=C(O)C1CC=CCC1C(=O)Nc1ccc2c(c1)OCCO2 (stereo unspecified) | ? | -2.7% | 20µM* | -1.1 | -15.5% | -3.7%
Cc1nn(CC(=O)OCC(=O)Nc2cccc(S(N)(=O)=O)c2)c(C)c1[N+](=O)[O-] | -20.6% | 1.9% | . | 1.3 | 60.5% | 2.2%
CCc1ccc(Nc2nnc(SCC(=O)NC(=O)CN3CCCC3=O)s2)cc1 | 44.7µM* | -13.4% | . | ? | 44.7µM* | -42.7%
COc1cccc(NC(=O)c2sc3nc(N4CCOCC4)c4c(c3c2N)CCCC4)c1 | -6.7% | -13.3% | -2.6% | -22.6 | -18.9% | -11.5%
O=C(N/N=C/C=C/c1ccco1)c1cccnc1 | ? | -21.9%[57.1 µM] | -0.6% | . | 31.6µM* | -42.1%
CN(CC(=O)Nc1cccc(Cl)c1)S(=O)(=O)c1ccc2[nH]c3c(c2c1)CCCC3 | -24.4% | . | -26.5% | . | ? | -20.7%
COc1cc(C2Nc3ccccc3-c3nnc(SCc4ccc(C)cc4)nc3O2)cc(OC)c1O (stereo unspecified) | -2.6% | . | -2.9% | . | ? | 79.4µM*
CCc1cccc(CC)c1-n1c(SCC(=O)N2CCCc3ccccc32)nc(O)cc1=O | -16.1% | -15.7% | . | -18.1 | ? | 44.7µM*
CC1=NN(c2cc(Cl)c(S(=O)(=O)O)cc2Cl)C(=O)C1 | 22.4µM* | -18.2% | . | 1.1 | ? | ?
NC(N)=N/N=C/c1cccc(Cl)c1Cl | 3.6% | 12.6% | 7.3% | -11.0 | 89.2% | -2.2%
Cc1cccc(NC2=NCC(=O)N2Cc2cccs2)c1 | -0.5% | 50.1µM* | -16.4% | 0.3 | 34.4% | -11.9%
Cc1sc2ncnc(SCC(=O)NC(=O)NCc3ccco3)c2c1C | 89.1µM* | -27.1% | 11.2µM* | . | ? | ?
CN(C(=O)c1nc(-c2cccc(F)c2)n2c1CCCCC2)c1ccccc1F | -13.3% | . | 8.5% | . | 39.3% | 1.9%
Cc1cc(-c2nnc(SCC(=O)c3ccc(Cl)cc3)o2)no1 | -0.1% | -10.0% | -13.3% | 0.0 | 22.0% | -16.5%
CCn1c(SCC(=O)c2c(N)n(C3CC3)c(=O)[nH]c2=O)nc2cc(S(N)(=O)=O)ccc21 | -14.7% | 3.2% | . | -9.3 | 10.0% | -20.3%
CC(=O)Nc1nonc1-c1nnc(SCC(=O)Nc2ccccc2Cl)n1C | -5.7% | . | 1.3% | . | 27.1% | -20.7%
CC1(C)CCC2=C(O1)c1ccccc1C(=O)C2=O | 22.4µM* | . | -0.2%[57.1 µM] | . | 7.94µM* | -1.5%[60.1 µM]
O=C(/C=C/c1cccc(Cl)c1)c1ccc([N+](=O)[O-])o1 | ? | -21.3% | . | -51.1* | ? | -3.3%
CCOc1cccc(C2C=C(c3ccc4c(c3)OCO4)NC(c3ccccc3F)N2)c1O (stereo unspecified) | . | . | . | . | ? | -17.9%
SMILES | POLH inh | WRN helicase inh | Pol beta inh | PI5P4K alpha inh | Pol iota inh | Pol kappa inh
Cc1ccc(N2CCN(S(=O)(=O)c3nnc(NC(=O)c4ccco4)s3)CC2)cc1 | 79.4µM* | -2.7%[11.6 µM] | ? | -23.5 | -13.2% | -16.4%
O=C(/C=C/c1ccc([N+](=O)[O-])cc1)NCc1ccco1 | -12.7% | -25.8%[57.1 µM] | -17.3% | -14.3 | 1.7% | -15.1%
CC(=O)OC1CC2C(C)(C)C(=O)C=C[C@]2(C)C2CC[C@@]3(C)C(c4ccoc4)OC(=O)C4O[C@@]43[C@]12C (stereo partly specified) | . | . | . | . | . | -5.9%[60.1 µM]
O=C(Cn1ncc2ccsc2c1=O)N1CCN(c2ccc(Cl)cc2)CC1 | 4.5% | . | 31.7% | . | 1.9% | 2.9%
CCN(CC)c1ccc(NC(=O)C2CCN(S(=O)(=O)c3cnc[nH]3)CC2)c(C)c1 | 7.0% | . | 40.4% | . | 4.6% | 0.4%
Cc1ccc(NC(=O)c2ccc3c(c2)N(CC(=O)NC(C)C)C(=O)C(C)(C)O3)cc1 | -15.6% | -15.3% | ? | 2.8 | 17.2% | 4.0%
Cc1cccc(C)c1-n1nnnc1C(c1ccnc2ccccc12)N(C)Cc1ccc(Cl)c(Cl)c1 (stereo unspecified) | . | -0.5% | . | 5.5 | . | .
O[C@@H]([C@H](O)[C@H](O)CBr)[C@H](O)CBr | -11.6% | -1.8% | . | -62.2* | -4.1% | 19.8%
CCOC(=O)CSc1nnc(CNc2cccc(Cl)c2)n1C | -12.0% | 2.7%[57.1 µM] | -4.5% | 0.4 | 3.9% | -2.8%
O=C1NN(c2ccc(F)c(Cl)c2)C(=O)/C1=C\c1cccc(OC(=O)c2cccs2)c1 | 20µM* | 50.1µM* | ? | -82.3* | ? | ?
O=C(COC(=O)/C=C/c1ccc2ccccc2n1)NNC(=O)c1ccccc1 | 39.8µM* | -23.2% | . | -22.6 | . | .
COc1ccc(C2=CC3=C(Br)C(=O)C(C)(OC(=O)c4ccc(Cl)nc4)C(=O)C3=CO2)cc1 (stereo unspecified) | 22.4µM* | ? | 50.1µM* | ? | 10µM* | ?
Cc1cc(N2C(=O)C(O)=C(C(=O)c3ccco3)C2c2cccc(Oc3ccccc3)c2)no1 (stereo unspecified) | 2.2% | 2.8% | -11.7% | -68.5* | ? | -14.5%
O=C(COC(=O)Cc1c(Cl)cccc1Cl)NCc1ccco1 | 35.5µM* | -7.6%[11.6 µM] | . | -20.0 | 44.7µM* | ?
Cc1oc(-c2ccccc2Cl)nc1CSCC(=O)N1CCCC1 | 10.9% | -0.6% | 79.4µM* | -0.7 | 26.4% | -12.5%
O=C(CNC(=O)c1cccc(F)c1)N/N=C/c1cc(Br)ccc1OC(=O)/C=C/c1ccco1 | 8.6% | -22.5% | 35.5µM* | -2.4 | ? | -9.0%[60.1 µM]
Cc1c(N2C(=O)/C(=C/C3CC=CCC3)SC2=S)c(=O)n(-c2ccccc2)n1C (stereo unspecified) | -1.8% | ? | -28.9% | 0.0 | 17.8µM* | -16.4%
COc1ccc(/C=N/N2C(=N)SCC2=O)cc1 | -16.1% | -8.7% | -19.3% | -0.8 | 12.5% | 13.1%
Nc1nc(NCCO)nc(NCC2CCCO2)c1[N+](=O)[O-] (stereo unspecified) | -4.1% | -30.4%[57.1 µM] | 22.4µM* | -3.6 | 15.4% | -20.2%
